For 7 compounds, outcome and AC50 results are on record in PubChem BioAssay (EPA / NIEHS).

Structures are written as SMILES. The source made the active and inactive calls. How the source made its calls: active means hit-call score of the fitted dose curve at least 0.9, where 1 is the maximum; inactive means score below 0.9.

Assay [1] in a line: APR_HepG2_NuclearSize_24hr: Apredica 24-hour HepG2 Assay for Nuclear Size (AID 2282907). As to conditions: high-content imaging, actives raise or lower the signal. Summed up: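 Read-out: nuclear diameter from Hoechst 33342 (2 ug/mL) imaging of fixed HepG2 cells, 20x, six fields/well. Compounds ran at 0.39–200 uM for 24 hr, 0.5% DMSO final. Gain or loss was fitted bidirectionally relative to the DMSO baseline.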

Assay [2] is described as follows: APR_HepG2_CellLoss_24hr: Apredica 24-hour HepG2 Assay for Cell Loss (AID 2282908).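 On AC50: fit in both directions so a hit may be cell loss or gain.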 As to conditions: high-content imaging. The essentials:
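Read-out: Hoechst 33342-stained nuclei counted by automated fluorescence imaging after formaldehyde fixation and Triton permeabilization. Ten concentrations, 0.39 to 200 uM, duplicate wells, 0.5% DMSO final. Gain or loss of signal fitted relative to DMSO baseline.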

Assay [3] in a line: APR_HepG2_MicrotubuleCSK_24hr: Apredica 24-hour HepG2 Assay for Microtubule CSK Stabilty (AID 2282909). As to conditions: HepG2 microtubule cytoskeleton imaging, actives raise or lower the signal. Summed up:
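Read-out: alpha-tubulin immunofluorescence intensity by automated high-content imaging of fixed HepG2 cells after 24 h compound treatment. Ten concentrations, 0.39 to 200 uM, in duplicate; DMSO 0.5% v/v. Taxol positive control; DMSO-normalized bidirectional curve fitting.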

Assay [4] in a line: APR_HepG2_MitoticArrest_24hr: Apredica 24-hour HepG2 Assay for Mitotic Arrest (AID 2282910). As to conditions: high-content imaging, actives raise or lower the signal. The essentials: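 Treatment lasted 24 hr in the human HepG2 line at 0.39–200 uM, solvent held at 0.5% DMSO. Fixed cells were stained with Hoechst 33342 and anti-phospho-histone H3, imaged at 20x, and analysed by gain- or loss-of-signal fitting against DMSO.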

The nature of assay [5]: APR_HepG2_MitoMembPot_24hr: Apredica 24-hour HepG2 Assay for Mitochondrial Membrane Potential (AID 2282911). As to conditions: imaging, actives raise or lower the signal. Summed up: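 Cells are dosed for 24 hr across 0.39 to 200 uM with solvent held at 0.5% DMSO. They are then stained with 250 nM MitoTracker Red CMXRos for 30 min, fixed in 3.7% formaldehyde and imaged.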

A short description of assay [6]: APR_HepG2_MitoMass_24hr: Apredica 24-hour HepG2 Assay for Mitochondrial Mass (AID 2282912). As to conditions: high-content imaging, actives raise or lower the signal. Summed up:
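HepG2, 24 hr dosing, 10 concentrations 0.39–200 uM in duplicate, DMSO 0.5% final. MitoTracker Red CMXRos 250 nM, 30 min pre-fix; 3.7% formaldehyde fix. Imaging-based fluorescence intensity; gain/loss fit vs DMSO baseline.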

Assay [7] is described as follows: APR_HepG2_p53Act_24hr: Apredica 24-hour HepG2 Assay for p53 Activation (AID 2282913).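 Further: p53 protein immunofluorescence averaged per cell in HepG2 with Hoechst nuclei.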 As to conditions: high-content imaging, actives raise or lower the signal. The essentials:
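Human HepG2 liver cells; 24 hr cpd treatment, 0.39–200 uM, 0.5% DMSO final. Fixed in 3.7% formaldehyde, permeabilized with 0.5% Triton X-100, stained with anti-p53/Cy5 plus Hoechst 33342. Six images per well at 20x; gain or loss vs DMSO.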

The nature of assay [8]: APR_HepG2_CellCycleArrest_72hr: Apredica 72-hour HepG2 Assay for Cell Cycle Arrest (AID 2282914). As to conditions: high-content imaging, actives raise or lower the signal. The essentials:
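Read-out is Hoechst-stained nuclear DNA content measured by automated fluorescence imaging (20x, six images per well), fitted in both directions relative to DMSO. Human HepG2 liver cells received 0.39–200 uM compound for 72 hr at 0.5% v/v DMSO.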

Assay [9] is described as follows: APR_HepG2_CellLoss_72hr: Apredica 72-hour HepG2 Assay for Cell Loss (AID 2282915). As to conditions: high-content imaging. The essentials:
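HepG2 cells were exposed for 72 hr to compounds at 0.39–200 uM (ten concentrations, duplicate) in 0.5% v/v final DMSO. Nuclei were stained with Hoechst 33342 after 3.7% formaldehyde fixation, imaged at 20x, and counted; fits bidirectional versus DMSO.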

Assay [10] is described as follows: APR_HepG2_P-H2AX_72hr: Apredica 72-hour HepG2 Assay for H2AX Phosphorylation (AID 2282916).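 Further: phospho-histone H2A.x immunostain intensity per cell marking DNA damage.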 As to conditions: imaging, actives raise or lower the signal. Summed up:
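Readout: phospho-H2A.x immunofluorescence (FITC secondary) plus Hoechst nuclear stain, high-content imaging at 20x, six fields/well. HepG2, 72 hr compound exposure, 0.39–200 uM, final DMSO 0.5% v/v. Gain or loss fitted relative to DMSO baseline.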

A short description of assay [11]: APR_HepG2_MitoMembPot_72hr: Apredica 72-hour HepG2 Assay for Mitochondrial Membrane Potential (AID 2282917). As to conditions: imaging, actives raise or lower the signal. The essentials: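 HepG2 cells exposed 72 h to compounds at 0.39–200 uM (0.5% v/v DMSO, duplicates); MitoTracker Red CMXRos 250 nM loaded 30 min before 3.7% formaldehyde fixation, imaged by HCS fluorescence. Bidirectional fit versus DMSO.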

A short description of assay [12]: APR_HepG2_MitoticArrest_72hr: Apredica 72-hour HepG2 Assay for Mitotic Arrest (AID 2282918). As to conditions: high-content imaging, actives raise or lower the signal. Summed up: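 Read-out is phospho-histone H3 immunofluorescence with Hoechst nuclear segmentation, imaged at 20x. Human HepG2 liver cells received ten concentrations (0.39–200 uM, final DMSO 0.5% v/v) for 72 hr before fixation. Gain or loss of signal was fitted relative to DMSO.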

A short description of assay [13]: APR_HepG2_MicrotubuleCSK_72hr: Apredica 72-hour HepG2 Assay for Microtubule CSK Stabilty (AID 2282919). As to conditions: HepG2 microtubule cytoskeleton, high-content imaging, actives raise or lower the signal. The essentials: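 Ten-point dosing (0.39–200 uM, 0.5% DMSO) of HepG2 for 72 hr, with taxol as the cytoskeletal positive control. The cells were formaldehyde-fixed and then stained with alpha-tubulin/Cy5 and Hoechst. Imaging at 20x used a −2 um Z offset for tubulin.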

Assay [14] is described as follows: APR_HepG2_P-H2AX_24hr: Apredica 24-hour HepG2 Assay for H2AX Phosphorylation (AID 2282920). As to conditions: high-content imaging, actives raise or lower the signal. The essentials:
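HepG2, 24 hr, cpd 0.39–200 uM (10 conc, duplicate), DMSO 0.5% v/v final. Fix 3.7% formaldehyde, Triton X-100 permeabilize, anti-phospho-H2A.x 1:200 + Hoechst 2 ug/mL. Imaged, bidirectional fit vs DMSO.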

Assay [15] in a line: APR_HepG2_StressKinase_72hr: Apredica 72-hour HepG2 Assay for Stress Kinase (AID 2282921). As to conditions: HepG2 stress kinase (phospho-c-Jun) imaging, actives raise or lower the signal. Summed up: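 Phospho-c-Jun immunofluorescence measured by high-content imaging at 20x, six fields per well; bidirectional curve fitting against DMSO as baseline. Dosing: 0.39–200 uM, 72 h, 0.5% DMSO final.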

Assay [16] is described as follows: APR_HepG2_StressKinase_24hr: Apredica 24-hour HepG2 Assay for Stress Kinase (AID 2282922). As to conditions: HepG2 stress kinase (phospho-c-Jun) imaging, actives raise or lower the signal. Summed up:
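After 24 hr compound treatment (up to 200 uM, final DMSO 0.5% v/v), HepG2 cells are fixed and multiplex-labeled; phospho-c-Jun intensity is captured by high-content fluorescence imaging and analyzed relative to DMSO.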

Assay [17] is described as follows: APR_HepG2_p53Act_72hr: Apredica 72-hour HepG2 Assay for p53 Activation (AID 2282923).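 Further: average cellular p53 protein immunofluorescence intensity in HepG2 cells.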 As to conditions: high-content imaging, actives raise or lower the signal. Summed up: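 Readout: p53 immunofluorescence quantified by automated high-content imaging at 20x, six fields per well, nuclei located via Hoechst. Dosing ran 72 hr over ten concentrations from 0.39 to 200 uM; bidirectional curve fitting against DMSO baseline.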

Assay [18] is described as follows: APR_HepG2_MitoMass_72hr: Apredica 72-hour HepG2 Assay for Mitochondrial Mass (AID 2282924).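 Further: MitoTracker Red CMXRos stain intensity per cell imaged as mitochondrial mass.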 As to conditions: high-content imaging, actives raise or lower the signal. Summed up: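 Steps: treat HepG2 72 hr (0.39–200 uM, duplicate wells); load MitoTracker Red CMXRos, 250 nM, 30 min; fix with 3.7% formaldehyde, permeabilise with 0.5% Triton X-100; capture images, nuclei via Hoechst 33342; fit bidirectionally against DMSO.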

Assay [19] can be described thus: APR_HepG2_NuclearSize_72hr: Apredica 72-hour HepG2 Assay for Nuclear Size (AID 2282925). As to conditions: high-content imaging, actives raise or lower the signal. The essentials:
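Compounds (0.39–200 uM, final DMSO 0.5%) were applied to HepG2 for 72 hr. Cells were then formaldehyde-fixed, permeabilized and labelled with Hoechst 33342. Nuclear diameter was quantified from six images per well.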

The nature of assay [20]: APR_HepG2_StressKinase_1hr: Apredica 1-hour HepG2 Assay for Stress Kinase (AID 2282906). As to conditions: HepG2 stress kinase (phospho-c-Jun) imaging, actives raise or lower the signal. The essentials: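 High-content imaging of phospho-c-Jun immunostaining (with Hoechst nuclear identification) after a 1 h exposure of HepG2 cells to 10 concentrations from 0.39 to 200 uM, final DMSO 0.5%. Fitted bidirectionally against DMSO.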

As for `CNC(=O)ON=C(SC)C(=O)N(C)C`, the result in [1], in assay [2], in assay [3], in assay [4], in assay [5] and in assay [6] was inactive. In addition, the result in assay [7], in assay [8], in [10], in assay [11], in assay [12] and in assay [13] was inactive. The compound was called inactive in [14], in [15], in assay [16], in [17] and in assay [19]. The concentration at half-maximal activity (AC50) (as a rule, the concentration at which the activity in the assay is half-maximal) in [9] is 100 µM (active); in assay [18] it was 87.8 µM (active).
Turning to `CNc1cnn(-c2cccc(C(F)(F)F)c2)c(=O)c1Cl`, the compound was called inactive in [20], in assay [1], in assay [2], in assay [3], in assay [4] and in assay [5]. Besides, the compound was classed as inactive in [6], in assay [7], in assay [8], in assay [9], in assay [10] and in assay [11]. The compound was called inactive in assay [12], in assay [13], in assay [14], in [15], in [17] and in assay [18]. Besides, the result in assay [19] was inactive.
In the case of `COP(=O)(OC)SCn1c(=O)oc2cc(Cl)cnc21`, the compound was classed as inactive in assay [20], in assay [1], in assay [4], in [5], in assay [6] and in [7]. Further, the compound was called inactive in [11], in [14], in assay [17], in assay [18] and in [19]. Further, the AC50 in assay [2] was 32.9 µM (active); in assay [3], 30.2 µM (active); in [8], 47.4 µM (active); in assay [9], 37.8 µM (active); in [10], 53.8 µM (active); in [12] it was 68.3 µM (active). Besides, the AC50 in assay [13] was 56.3 µM (active); in assay [15], 26.3 µM (active).
In the case of `CNC(=O)Oc1cccc2c1OC(C)(C)O2`, the compound was called inactive in [20], in [1], in [3], in assay [4], in [5] and in assay [6]. In addition, the result in [7], in assay [8], in assay [11], in assay [12], in assay [13] and in assay [15] was inactive. In addition, the compound was classed as inactive in assay [17] and in assay [19]. Moreover, the AC50 in [2] was 83.8 µM (active); in assay [9] it was 86.6 µM (active); in [10], 97 µM (active); in assay [14], 99.4 µM (active); in assay [18] it was 56.7 µM (active).
Consider `Cc1ccn2nc(S(=O)(=O)Nc3c(F)cccc3F)nc2n1`, for which the outcome in [20], in assay [1], in [2], in assay [3], in assay [4] and in [5] was inactive. Moreover, the call in assay [8], in assay [9], in [10], in [11], in assay [12] and in [13] was inactive. For the same compound, the result in assay [14], in assay [15], in [16], in [18] and in assay [19] was inactive.
For `CCOP(=S)(OCC)Oc1ccc([N+](=O)[O-])cc1`, the outcome in [20], in assay [1], in [2], in [3], in assay [4] and in [5] was inactive. The compound was called inactive in assay [6], in assay [7], in assay [8], in assay [9], in assay [10] and in assay [11]. Besides, the call in assay [12], in assay [13], in assay [14], in assay [15], in assay [17] and in assay [18] was inactive. The compound was called inactive in [19].
Take `CC(=NC#N)N(C)Cc1ccc(Cl)nc1`: the compound was classed as inactive in [20], in assay [1], in assay [2], in [3], in assay [4] and in assay [5]. Further, the compound was classed as inactive in [6], in assay [7], in assay [8], in assay [9], in [10] and in [11]. Further, the result in assay [12], in assay [13], in [14], in assay [15], in [17] and in [18] was inactive. Moreover, the compound was classed as inactive in [19].
